Test [1] concerns the target Dual specificity protein kinase CLK3 (Homo sapiens) (UniProt P49761). The settings on record: at 1 µM.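 Note: each value is the mean inhibition of CLK3.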
Test [2] concerns the target Dual specificity tyrosine-phosphorylation-regulated kinase 1A (Homo sapiens) (UniProt Q13627). The settings on record: at 0.1 µM.
Test [3] has the same target. The settings on record: at 1 µM.
Test [4] deals with Dual specificity tyrosine-phosphorylation-regulated kinase 1B (Homo sapiens) (UniProt Q9Y463). The settings on record: at 0.1 µM.
Test [5] shares this target. The settings on record: at 1 µM.
The target in test [6] is T1, Dual specificity tyrosine-phosphorylation-regulated kinase 2 (Homo sapiens) (UniProt Q92630).
T1 sequence (whole entry): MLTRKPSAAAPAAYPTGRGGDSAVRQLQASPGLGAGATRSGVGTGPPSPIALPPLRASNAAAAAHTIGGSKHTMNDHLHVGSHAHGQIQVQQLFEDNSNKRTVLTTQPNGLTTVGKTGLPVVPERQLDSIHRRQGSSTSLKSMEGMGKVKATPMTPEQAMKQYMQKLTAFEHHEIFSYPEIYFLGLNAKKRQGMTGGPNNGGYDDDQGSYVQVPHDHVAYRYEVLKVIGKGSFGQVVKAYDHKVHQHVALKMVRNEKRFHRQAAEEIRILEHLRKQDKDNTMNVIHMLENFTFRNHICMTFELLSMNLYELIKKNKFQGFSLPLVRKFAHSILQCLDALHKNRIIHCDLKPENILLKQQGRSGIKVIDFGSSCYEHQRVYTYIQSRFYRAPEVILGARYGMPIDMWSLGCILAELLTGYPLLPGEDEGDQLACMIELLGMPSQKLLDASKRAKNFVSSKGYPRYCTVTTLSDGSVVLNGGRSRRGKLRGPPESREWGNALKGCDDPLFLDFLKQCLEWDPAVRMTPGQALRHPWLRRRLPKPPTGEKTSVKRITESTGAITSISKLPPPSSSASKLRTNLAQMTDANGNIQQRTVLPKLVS
The settings on record: at 0.1 µM.

Test [7] deals with T1, Dual specificity tyrosine-phosphorylation-regulated kinase 2 (Homo sapiens). The settings on record: at 1 µM.
Test [8] concerns the target Glycogen synthase kinase-3 alpha (Homo sapiens) (UniProt P49840). The settings on record: at 0.1 µM.
Test [9] has the same target. The settings on record: at 1 µM.
The target of test [10] is Glycogen synthase kinase-3 beta (Homo sapiens) (UniProt P49841). The settings on record: at 0.1 µM.
Test [11] shares this target. The settings on record: at 1 µM.
Test [12] addresses Homeodomain-interacting protein kinase 1 (Homo sapiens) (UniProt Q86Z02). The settings on record: at 0.1 µM.
Test [13] shares this target. The settings on record: at 1 µM.
Test [14] has as its target T2, Homeodomain-interacting protein kinase 4 (Homo sapiens) (UniProt Q8NE63).
T2 sequence (whole entry): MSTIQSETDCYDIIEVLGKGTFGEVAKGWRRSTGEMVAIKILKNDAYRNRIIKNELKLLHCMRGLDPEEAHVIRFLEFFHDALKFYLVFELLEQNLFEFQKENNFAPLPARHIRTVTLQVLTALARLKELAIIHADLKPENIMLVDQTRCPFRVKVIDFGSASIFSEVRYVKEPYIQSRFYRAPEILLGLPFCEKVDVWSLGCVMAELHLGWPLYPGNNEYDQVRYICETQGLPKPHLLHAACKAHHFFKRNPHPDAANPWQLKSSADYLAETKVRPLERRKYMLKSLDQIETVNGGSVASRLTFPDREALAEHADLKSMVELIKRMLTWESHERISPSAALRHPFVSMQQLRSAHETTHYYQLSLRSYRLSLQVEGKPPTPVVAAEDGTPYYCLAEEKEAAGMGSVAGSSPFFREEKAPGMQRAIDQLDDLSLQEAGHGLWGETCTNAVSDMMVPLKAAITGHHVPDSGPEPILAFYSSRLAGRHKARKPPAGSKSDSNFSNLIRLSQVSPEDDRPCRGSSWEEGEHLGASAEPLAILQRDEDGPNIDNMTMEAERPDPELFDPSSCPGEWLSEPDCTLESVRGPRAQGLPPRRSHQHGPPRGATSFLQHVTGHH
The settings on record: at 0.1 µM.

For test [15], the target named is T2, Homeodomain-interacting protein kinase 4 (Homo sapiens). The settings on record: at 1 µM.
For test [16], the target named is Mitogen-activated protein kinase 9 (Homo sapiens) (UniProt P45984). The settings on record: at 0.1 µM.
Test [17] has the same target. The settings on record: at 1 µM.
In test [18] the target is Mitogen-activated protein kinase 1 (Homo sapiens) (UniProt P28482). The settings on record: at 0.1 µM.
Test [19] has the same target. The settings on record: at 1 µM.
In test [20] the target is Mitogen-activated protein kinase 3 (Homo sapiens) (UniProt P27361). The settings on record: at 0.1 µM.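 Note: each value is a mean inhibition figure.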
Sequence of Mitogen-activated protein kinase 3 (Homo sapiens) (P27361 whole entry): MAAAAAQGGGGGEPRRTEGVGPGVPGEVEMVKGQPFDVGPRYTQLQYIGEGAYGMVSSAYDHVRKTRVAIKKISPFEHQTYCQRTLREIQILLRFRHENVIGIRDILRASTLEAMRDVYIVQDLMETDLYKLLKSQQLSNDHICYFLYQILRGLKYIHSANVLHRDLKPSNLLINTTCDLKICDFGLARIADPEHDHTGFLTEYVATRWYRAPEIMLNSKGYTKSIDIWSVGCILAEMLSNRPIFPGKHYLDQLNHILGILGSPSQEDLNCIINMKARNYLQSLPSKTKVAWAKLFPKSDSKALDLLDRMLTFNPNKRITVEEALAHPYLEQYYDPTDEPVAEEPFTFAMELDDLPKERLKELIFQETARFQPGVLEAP

Sequence of Glycogen synthase kinase-3 alpha (Homo sapiens) (P49840 2-483 limits assumed): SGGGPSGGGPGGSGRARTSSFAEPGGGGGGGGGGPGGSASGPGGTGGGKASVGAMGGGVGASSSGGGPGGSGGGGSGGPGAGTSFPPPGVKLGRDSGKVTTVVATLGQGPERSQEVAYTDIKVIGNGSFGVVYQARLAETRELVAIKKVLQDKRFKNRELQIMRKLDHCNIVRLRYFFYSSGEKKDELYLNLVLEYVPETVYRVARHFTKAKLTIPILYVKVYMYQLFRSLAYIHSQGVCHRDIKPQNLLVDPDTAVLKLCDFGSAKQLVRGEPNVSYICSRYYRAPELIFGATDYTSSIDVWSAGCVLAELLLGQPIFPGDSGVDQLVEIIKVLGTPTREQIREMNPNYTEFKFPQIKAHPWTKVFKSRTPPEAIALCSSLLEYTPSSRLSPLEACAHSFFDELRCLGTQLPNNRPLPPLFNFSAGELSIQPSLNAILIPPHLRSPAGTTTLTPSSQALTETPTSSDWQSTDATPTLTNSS
Sequence of Homeodomain-interacting protein kinase 1 (Homo sapiens) (Q86Z02 whole entry, looked up): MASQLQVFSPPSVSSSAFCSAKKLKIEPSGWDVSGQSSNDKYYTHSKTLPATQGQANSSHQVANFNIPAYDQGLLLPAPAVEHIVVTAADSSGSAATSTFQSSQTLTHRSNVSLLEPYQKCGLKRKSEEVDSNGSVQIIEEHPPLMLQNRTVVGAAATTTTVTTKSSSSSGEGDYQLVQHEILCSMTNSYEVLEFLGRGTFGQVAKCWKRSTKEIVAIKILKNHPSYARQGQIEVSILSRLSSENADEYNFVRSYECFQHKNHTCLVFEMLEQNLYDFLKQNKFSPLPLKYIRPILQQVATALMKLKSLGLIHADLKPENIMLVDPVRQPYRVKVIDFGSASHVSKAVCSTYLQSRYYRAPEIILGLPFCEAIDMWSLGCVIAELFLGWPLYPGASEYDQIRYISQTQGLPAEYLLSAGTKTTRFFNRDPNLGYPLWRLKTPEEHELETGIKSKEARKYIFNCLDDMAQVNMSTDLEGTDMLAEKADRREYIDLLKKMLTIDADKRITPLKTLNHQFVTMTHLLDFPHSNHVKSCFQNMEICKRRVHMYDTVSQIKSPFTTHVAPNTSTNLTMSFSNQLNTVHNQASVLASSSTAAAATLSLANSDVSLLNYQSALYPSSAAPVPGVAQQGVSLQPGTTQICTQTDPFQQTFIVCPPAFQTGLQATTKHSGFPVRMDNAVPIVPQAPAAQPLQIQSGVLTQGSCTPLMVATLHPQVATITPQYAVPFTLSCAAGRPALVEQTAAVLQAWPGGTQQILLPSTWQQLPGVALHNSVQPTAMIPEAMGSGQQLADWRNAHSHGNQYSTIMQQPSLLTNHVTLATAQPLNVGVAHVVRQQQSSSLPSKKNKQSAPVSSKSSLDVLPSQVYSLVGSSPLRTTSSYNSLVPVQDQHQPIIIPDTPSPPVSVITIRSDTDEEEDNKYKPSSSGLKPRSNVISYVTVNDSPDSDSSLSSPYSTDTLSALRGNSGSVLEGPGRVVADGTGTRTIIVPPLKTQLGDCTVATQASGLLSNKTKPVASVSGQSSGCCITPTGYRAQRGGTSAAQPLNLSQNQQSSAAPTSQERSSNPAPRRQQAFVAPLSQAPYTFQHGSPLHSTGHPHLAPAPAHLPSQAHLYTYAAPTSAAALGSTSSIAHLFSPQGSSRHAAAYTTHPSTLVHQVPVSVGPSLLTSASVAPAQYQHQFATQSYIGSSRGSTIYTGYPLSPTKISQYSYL
Sequence of Mitogen-activated protein kinase 1 (Homo sapiens) (P28482 whole entry): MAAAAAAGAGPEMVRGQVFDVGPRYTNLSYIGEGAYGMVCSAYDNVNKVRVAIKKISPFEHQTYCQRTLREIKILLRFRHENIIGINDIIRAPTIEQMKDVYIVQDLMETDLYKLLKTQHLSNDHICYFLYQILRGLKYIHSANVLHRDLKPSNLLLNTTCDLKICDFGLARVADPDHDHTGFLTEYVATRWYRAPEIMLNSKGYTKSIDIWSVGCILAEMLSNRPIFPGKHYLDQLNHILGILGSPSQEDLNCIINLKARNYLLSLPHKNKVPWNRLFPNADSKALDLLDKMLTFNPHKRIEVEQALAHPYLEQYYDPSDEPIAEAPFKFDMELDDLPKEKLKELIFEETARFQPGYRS
Sequence of Glycogen synthase kinase-3 beta (Homo sapiens) (P49841 whole entry, looked up): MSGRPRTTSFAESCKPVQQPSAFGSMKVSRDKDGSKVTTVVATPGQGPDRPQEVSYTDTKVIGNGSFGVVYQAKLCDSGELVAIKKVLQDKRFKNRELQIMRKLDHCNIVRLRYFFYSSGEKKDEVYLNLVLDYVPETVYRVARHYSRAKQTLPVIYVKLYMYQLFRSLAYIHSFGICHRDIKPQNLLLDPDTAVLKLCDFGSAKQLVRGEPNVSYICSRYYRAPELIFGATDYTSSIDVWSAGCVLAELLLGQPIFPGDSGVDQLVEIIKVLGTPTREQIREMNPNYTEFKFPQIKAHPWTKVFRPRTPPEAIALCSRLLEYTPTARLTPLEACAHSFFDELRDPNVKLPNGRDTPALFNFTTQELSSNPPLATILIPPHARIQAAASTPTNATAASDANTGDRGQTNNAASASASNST
Sequence of Dual specificity tyrosine-phosphorylation-regulated kinase 1B (Homo sapiens) (Q9Y463 whole entry, looked up): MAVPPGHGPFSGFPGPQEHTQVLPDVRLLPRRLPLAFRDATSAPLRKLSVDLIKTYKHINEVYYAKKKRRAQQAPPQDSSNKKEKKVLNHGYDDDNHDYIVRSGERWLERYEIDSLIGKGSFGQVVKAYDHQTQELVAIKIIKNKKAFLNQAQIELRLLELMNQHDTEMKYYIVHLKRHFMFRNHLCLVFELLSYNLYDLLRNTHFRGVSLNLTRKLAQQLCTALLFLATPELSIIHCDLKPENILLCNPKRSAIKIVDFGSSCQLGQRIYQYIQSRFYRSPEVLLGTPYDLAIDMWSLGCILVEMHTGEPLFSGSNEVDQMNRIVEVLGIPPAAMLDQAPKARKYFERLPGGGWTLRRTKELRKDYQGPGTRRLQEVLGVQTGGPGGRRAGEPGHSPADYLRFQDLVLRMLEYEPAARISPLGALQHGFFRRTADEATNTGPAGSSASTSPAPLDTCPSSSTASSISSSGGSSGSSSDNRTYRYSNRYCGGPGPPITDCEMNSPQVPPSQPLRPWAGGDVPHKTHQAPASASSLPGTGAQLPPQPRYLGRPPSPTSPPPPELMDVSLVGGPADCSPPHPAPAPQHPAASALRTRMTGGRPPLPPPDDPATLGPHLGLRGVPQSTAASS
Sequence of Dual specificity protein kinase CLK3 (Homo sapiens) (P49761 whole entry, looked up): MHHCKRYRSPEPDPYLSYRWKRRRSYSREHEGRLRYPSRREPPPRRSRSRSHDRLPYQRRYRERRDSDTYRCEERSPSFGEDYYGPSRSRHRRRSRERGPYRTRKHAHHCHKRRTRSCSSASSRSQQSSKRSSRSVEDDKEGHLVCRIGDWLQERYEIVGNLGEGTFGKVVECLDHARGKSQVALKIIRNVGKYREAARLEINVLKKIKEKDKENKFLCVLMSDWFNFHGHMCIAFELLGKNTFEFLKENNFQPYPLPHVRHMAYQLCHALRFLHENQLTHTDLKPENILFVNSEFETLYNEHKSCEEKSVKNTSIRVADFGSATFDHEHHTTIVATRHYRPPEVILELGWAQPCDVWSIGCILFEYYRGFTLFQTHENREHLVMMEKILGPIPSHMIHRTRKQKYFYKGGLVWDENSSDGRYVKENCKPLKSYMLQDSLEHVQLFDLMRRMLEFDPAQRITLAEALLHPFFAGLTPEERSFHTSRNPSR
Sequence of Mitogen-activated protein kinase 9 (Homo sapiens) (P45984 whole entry, looked up): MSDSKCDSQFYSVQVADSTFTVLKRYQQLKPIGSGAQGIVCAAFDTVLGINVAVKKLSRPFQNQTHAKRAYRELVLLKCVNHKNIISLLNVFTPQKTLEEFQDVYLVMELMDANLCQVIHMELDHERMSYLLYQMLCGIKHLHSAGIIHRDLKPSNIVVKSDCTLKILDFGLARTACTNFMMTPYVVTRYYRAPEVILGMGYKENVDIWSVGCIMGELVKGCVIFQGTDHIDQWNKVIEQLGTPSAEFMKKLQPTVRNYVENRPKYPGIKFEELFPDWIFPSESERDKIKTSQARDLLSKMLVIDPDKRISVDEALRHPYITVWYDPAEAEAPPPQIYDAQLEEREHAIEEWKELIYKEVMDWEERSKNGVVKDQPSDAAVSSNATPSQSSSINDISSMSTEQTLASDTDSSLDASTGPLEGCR

A word on the inhibition: it is the drop in the measured response relative to a control, in per cent. Turning to `CCCN1CCCC(c2ccc(Nc3nc(Nc4cc(F)ccc4C(N)=O)c4cc[nH]c4n3)c(OC)c2)C1` (stereo not given), the inhibition in [1] came out at 22.3%; in test [2], 67.5%; in [3], 82.7%; in [4], 72%; in test [5] it was 82.4%; in [6], 36.3%. Also, the inhibition was 82.3% in test [7]; 1.49% in test [8]; 2.99% in test [9]; 0.7% in test [10]; 4.25% in [11]; 46% in [12]. Further, the inhibition in [13] is 79.5%; in test [14], 58.1%; in [15], 84.3%; in [16] it was 70.3%; in test [17], 91.3%; in test [18], 8.06%. In addition, the inhibition in [19] turned out to be 36.5%; in test [20] it was 5.61%.

On to `ON=C1CCc2cc(-c3nc(C4CCNCC4)[nH]c3-c3ccncc3)ccc21`, for which the inhibition in test [1] was 0.22%; in test [2] it was -0.17%; in test [3] it was 1.12%; in test [4], 0.17%; in [5] it was -0.11%; in test [6], -0.01%. In addition, the inhibition in [7] was 1.2%; in [8], 1.4%; in test [9], 5.93%; in test [10] it was 0.85%; in test [11] it was 4.56%; in [12] it was -5.24%. Moreover, the inhibition is 0.65% in [13]; -1.3% in test [14]; 2.78% in test [15]; 2.05% in test [16]; 3.06% in test [17]; -1.76% in [18]. Besides, the inhibition in [19] is 1.85%; in test [20], 1.87%.

On to `Cc1ccc(O)cc1Nc1ccnc2ccc(S(C)(=O)=O)cc12`, for which the inhibition came to 3.42% in test [1]; 4.16% in [2]; 12.6% in test [3]; 0.55% in test [4]; 2.94% in test [5]; 3.03% in [6]. The inhibition was 4.88% in test [7]; 2.64% in test [8]; 1.72% in test [9]; 1.89% in [10]; 3.47% in test [11]; -0.12% in [12]. In addition, the inhibition in test [13] stood at 1.59%; in test [14], 2.64%; in [15], 8.27%; in test [16] it was 4.77%; in test [17] it was 5.22%; in [18], 5.91%. Also, the inhibition was found to be 5.63% in [19] and 5.26% in test [20].

As to `FC(F)(F)c1ccc(-c2nn3ncccc3c2-c2ccnc(Nc3ccc4c(c3)OCCO4)n2)cc1`, the inhibition is 5.27% in test [1]; 5.25% in test [2]; 6.32% in test [3]; 4.87% in test [4]; 5.88% in [5]; -0.81% in test [6]. Besides, the inhibition in [7] amounted to 0.53%; in test [8], 6.66%; in [9], 6.68%; in test [10], 7.6%; in [11], 9.99%; in test [12] it was 9.14%. Also, the inhibition amounted to 7.72% in [13]; 9.55% in [14]; 11.2% in [15]; 3% in [16]; 32.6% in test [17]; 1.76% in test [18]. Besides, the inhibition was -1.13% in test [19] and 3.25% in test [20].

`COC(=O)c1cncc(/C=C/c2c(C)cc(O)cc2C)c1`: the inhibition in test [1] was found to be 3.16%; in test [2], 2.81%; in [3], 7.4%; in test [4], 0.83%; in test [5], 4.47%; in test [6], 3.09%. For the same compound, the inhibition worked out at 4% in [7]; 7.07% in test [8]; 14.3% in test [9]; 6.58% in test [10]; 12.9% in test [11]; 5.96% in test [12]. Besides, the inhibition in test [13] is 7.63%; in test [14] it was 2.51%; in test [15] it was 6.29%; in [16], -0.35%; in test [17], 2.18%; in test [18], 4.28%. Further, the inhibition is 4.13% in [19] and 3.96% in [20].

In the case of `CN(C)C(=O)O[C@@H]1CN[C@@H](C#Cc2cc3ncnc(Nc4ccc(OCc5cccc(F)c5)c(Cl)c4)c3s2)C1`, the inhibition was 0.69% in [1]; 0.28% in test [2]; 2.08% in test [3]; 0.23% in test [4]; 1.08% in [5]; -0.19% in test [6]. For the same compound, the inhibition in test [7] is -0.32%; in test [8], 1.34%; in test [9], 8.31%; in test [10] it was 1.37%; in test [11], 7.41%; in test [12] it was -3.67%. Moreover, the inhibition in test [13] is -3.81%; in test [14] it was -1.55%; in [15], 0.99%; in test [16] it was 3.81%; in test [17], 4.77%; in test [18], -1.16%. In addition, the values for the inhibition in test [19] and in test [20] were 1.96% and 3.17%, respectively.

For the origin of these results see ChEMBL document CHEMBL1961873, “Compounds: GSK PKIS; Assays: Nanosyn kinase panel” (2012).
